Columns and labels:
Assay in all cases: log2 ratio of Biotin-Ahx-Ub-VS probe labelling (fragment/DMSO); higher = less target engagement (more negative = stronger competition), active = hit call of the paper (q ≤ 0.05, log2 ratio ≤ -1)
Details in all cases: compound concentration: 200 uM; treatment time: 3 h
USP34 = USP34 (UniProt Q70CQ2)
Method in brief: (§1)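 Triplicate samples of HEK293T lysate, 495 µg each, received fragment at 200 µM or vehicle for 3 h, followed by Biotin-Ahx-Ub-VS (0.5 µM final) for 1 h. After NeutrAvidin enrichment of labelled DUBs and LysC/trypsin digestion, peptides were run by diaPASEF LC-MS/MS. The values are average log2 fragment/vehicle ratios from global-median-normalised Spectronaut label-free quantities, tested by unpaired t-test on proteins having ≥2 unique peptides.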

USP36 = target: T1, USP36 (UniProt Q9P275)
T1 sequence (whole entry): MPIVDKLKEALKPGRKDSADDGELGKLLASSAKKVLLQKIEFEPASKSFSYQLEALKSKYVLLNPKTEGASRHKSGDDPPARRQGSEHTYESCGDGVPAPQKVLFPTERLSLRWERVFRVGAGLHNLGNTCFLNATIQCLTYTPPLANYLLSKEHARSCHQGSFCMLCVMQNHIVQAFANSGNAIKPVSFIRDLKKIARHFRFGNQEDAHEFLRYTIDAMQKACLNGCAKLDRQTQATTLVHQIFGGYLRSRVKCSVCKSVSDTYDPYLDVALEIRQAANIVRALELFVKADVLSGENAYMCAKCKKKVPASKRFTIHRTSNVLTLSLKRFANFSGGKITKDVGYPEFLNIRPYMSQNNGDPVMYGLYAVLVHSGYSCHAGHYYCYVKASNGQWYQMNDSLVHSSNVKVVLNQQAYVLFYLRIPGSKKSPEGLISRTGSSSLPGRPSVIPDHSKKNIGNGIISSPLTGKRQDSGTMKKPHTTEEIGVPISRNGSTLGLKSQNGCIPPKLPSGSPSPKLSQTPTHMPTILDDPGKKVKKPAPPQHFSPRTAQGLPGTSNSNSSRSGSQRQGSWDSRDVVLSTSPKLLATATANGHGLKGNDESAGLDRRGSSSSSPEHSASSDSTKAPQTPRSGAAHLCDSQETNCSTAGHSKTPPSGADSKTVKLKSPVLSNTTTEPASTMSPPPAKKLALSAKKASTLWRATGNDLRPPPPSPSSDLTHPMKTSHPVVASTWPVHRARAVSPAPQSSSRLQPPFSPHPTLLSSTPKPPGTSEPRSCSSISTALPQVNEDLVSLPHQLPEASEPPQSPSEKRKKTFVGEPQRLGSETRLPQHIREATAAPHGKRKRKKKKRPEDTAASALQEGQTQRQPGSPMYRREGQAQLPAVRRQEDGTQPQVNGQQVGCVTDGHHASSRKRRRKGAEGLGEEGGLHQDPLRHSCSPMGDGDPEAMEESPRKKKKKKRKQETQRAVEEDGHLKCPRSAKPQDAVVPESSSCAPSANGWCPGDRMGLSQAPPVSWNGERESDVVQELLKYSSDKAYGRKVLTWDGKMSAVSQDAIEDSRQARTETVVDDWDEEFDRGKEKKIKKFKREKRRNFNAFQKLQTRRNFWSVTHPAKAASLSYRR
Method in brief: as §1

USP38 = target: T2, USP38 (UniProt Q8NB14)
T2 sequence (whole entry): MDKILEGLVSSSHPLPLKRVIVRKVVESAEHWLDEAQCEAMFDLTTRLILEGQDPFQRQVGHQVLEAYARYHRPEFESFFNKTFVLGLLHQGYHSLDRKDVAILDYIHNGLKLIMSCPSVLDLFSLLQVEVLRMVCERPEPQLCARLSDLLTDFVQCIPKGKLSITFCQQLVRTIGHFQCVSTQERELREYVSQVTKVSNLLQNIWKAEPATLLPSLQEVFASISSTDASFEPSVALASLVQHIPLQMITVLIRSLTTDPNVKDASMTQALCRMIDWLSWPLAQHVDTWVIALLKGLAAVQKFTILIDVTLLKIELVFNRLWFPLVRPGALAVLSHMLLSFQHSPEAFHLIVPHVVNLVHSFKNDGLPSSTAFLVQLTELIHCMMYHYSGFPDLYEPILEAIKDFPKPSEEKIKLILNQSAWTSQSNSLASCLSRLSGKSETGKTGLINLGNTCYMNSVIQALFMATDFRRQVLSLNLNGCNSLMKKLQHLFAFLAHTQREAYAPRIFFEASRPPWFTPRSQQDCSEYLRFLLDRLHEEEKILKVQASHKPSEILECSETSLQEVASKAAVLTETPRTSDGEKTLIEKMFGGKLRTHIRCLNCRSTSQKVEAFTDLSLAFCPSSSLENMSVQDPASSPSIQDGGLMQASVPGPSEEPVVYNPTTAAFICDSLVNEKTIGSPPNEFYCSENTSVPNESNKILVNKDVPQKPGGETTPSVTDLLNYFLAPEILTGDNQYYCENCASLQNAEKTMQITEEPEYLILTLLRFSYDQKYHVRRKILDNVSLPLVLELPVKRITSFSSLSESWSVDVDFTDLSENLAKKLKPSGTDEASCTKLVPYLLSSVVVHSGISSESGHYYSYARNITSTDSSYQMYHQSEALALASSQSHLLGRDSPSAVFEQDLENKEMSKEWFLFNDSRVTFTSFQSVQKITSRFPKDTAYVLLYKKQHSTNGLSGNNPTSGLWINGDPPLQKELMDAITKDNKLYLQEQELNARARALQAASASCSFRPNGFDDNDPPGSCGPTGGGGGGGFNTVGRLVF
Method in brief: as §1

USP39 = target: T3, USP39 (UniProt Q53GS9)
T3 sequence (whole entry): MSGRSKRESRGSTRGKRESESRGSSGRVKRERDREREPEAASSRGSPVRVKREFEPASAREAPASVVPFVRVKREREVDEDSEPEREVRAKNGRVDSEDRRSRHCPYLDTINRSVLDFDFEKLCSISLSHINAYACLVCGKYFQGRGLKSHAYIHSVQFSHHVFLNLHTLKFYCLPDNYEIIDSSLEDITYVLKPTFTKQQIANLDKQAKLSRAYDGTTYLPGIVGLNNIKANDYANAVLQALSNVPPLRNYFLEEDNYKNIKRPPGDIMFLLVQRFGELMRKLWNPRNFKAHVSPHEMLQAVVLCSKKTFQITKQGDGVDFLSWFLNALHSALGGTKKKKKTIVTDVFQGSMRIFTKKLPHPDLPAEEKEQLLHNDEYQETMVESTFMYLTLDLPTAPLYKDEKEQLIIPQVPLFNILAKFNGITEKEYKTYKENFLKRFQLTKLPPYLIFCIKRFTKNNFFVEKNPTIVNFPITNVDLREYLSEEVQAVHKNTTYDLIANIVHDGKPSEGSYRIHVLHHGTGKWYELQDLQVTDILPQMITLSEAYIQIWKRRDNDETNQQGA
Method in brief: as §1

USP4 = target: T4, USP4 (UniProt Q13107)
T4 sequence (whole entry): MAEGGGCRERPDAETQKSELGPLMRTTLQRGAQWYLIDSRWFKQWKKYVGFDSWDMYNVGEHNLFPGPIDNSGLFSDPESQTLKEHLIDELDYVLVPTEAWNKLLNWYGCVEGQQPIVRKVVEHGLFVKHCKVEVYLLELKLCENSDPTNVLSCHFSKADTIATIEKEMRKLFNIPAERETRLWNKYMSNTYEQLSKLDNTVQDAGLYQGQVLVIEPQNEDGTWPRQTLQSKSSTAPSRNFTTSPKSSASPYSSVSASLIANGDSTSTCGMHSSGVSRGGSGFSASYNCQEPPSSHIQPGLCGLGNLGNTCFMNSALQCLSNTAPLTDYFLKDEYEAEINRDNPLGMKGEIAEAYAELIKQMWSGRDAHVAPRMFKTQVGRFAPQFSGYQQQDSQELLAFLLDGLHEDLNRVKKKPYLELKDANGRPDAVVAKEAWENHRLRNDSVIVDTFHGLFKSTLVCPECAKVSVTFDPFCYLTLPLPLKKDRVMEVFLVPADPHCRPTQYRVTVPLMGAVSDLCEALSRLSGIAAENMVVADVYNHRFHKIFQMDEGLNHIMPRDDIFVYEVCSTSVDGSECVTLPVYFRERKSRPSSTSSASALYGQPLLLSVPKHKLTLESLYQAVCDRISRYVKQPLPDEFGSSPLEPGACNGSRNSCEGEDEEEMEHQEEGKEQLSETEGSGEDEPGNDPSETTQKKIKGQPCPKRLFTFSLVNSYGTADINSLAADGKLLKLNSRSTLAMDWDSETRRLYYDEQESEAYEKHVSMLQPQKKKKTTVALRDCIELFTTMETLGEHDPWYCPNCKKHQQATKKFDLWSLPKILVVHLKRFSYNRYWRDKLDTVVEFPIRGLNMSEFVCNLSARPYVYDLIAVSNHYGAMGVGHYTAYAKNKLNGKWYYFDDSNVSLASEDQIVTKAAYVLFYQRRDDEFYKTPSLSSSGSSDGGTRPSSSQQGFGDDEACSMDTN
Method in brief: as §1

Measured: log2 ratio of Biotin-Ahx-Ub-VS probe labelling

USP34, sequence (Q70CQ2 whole entry, the tested form may be a part): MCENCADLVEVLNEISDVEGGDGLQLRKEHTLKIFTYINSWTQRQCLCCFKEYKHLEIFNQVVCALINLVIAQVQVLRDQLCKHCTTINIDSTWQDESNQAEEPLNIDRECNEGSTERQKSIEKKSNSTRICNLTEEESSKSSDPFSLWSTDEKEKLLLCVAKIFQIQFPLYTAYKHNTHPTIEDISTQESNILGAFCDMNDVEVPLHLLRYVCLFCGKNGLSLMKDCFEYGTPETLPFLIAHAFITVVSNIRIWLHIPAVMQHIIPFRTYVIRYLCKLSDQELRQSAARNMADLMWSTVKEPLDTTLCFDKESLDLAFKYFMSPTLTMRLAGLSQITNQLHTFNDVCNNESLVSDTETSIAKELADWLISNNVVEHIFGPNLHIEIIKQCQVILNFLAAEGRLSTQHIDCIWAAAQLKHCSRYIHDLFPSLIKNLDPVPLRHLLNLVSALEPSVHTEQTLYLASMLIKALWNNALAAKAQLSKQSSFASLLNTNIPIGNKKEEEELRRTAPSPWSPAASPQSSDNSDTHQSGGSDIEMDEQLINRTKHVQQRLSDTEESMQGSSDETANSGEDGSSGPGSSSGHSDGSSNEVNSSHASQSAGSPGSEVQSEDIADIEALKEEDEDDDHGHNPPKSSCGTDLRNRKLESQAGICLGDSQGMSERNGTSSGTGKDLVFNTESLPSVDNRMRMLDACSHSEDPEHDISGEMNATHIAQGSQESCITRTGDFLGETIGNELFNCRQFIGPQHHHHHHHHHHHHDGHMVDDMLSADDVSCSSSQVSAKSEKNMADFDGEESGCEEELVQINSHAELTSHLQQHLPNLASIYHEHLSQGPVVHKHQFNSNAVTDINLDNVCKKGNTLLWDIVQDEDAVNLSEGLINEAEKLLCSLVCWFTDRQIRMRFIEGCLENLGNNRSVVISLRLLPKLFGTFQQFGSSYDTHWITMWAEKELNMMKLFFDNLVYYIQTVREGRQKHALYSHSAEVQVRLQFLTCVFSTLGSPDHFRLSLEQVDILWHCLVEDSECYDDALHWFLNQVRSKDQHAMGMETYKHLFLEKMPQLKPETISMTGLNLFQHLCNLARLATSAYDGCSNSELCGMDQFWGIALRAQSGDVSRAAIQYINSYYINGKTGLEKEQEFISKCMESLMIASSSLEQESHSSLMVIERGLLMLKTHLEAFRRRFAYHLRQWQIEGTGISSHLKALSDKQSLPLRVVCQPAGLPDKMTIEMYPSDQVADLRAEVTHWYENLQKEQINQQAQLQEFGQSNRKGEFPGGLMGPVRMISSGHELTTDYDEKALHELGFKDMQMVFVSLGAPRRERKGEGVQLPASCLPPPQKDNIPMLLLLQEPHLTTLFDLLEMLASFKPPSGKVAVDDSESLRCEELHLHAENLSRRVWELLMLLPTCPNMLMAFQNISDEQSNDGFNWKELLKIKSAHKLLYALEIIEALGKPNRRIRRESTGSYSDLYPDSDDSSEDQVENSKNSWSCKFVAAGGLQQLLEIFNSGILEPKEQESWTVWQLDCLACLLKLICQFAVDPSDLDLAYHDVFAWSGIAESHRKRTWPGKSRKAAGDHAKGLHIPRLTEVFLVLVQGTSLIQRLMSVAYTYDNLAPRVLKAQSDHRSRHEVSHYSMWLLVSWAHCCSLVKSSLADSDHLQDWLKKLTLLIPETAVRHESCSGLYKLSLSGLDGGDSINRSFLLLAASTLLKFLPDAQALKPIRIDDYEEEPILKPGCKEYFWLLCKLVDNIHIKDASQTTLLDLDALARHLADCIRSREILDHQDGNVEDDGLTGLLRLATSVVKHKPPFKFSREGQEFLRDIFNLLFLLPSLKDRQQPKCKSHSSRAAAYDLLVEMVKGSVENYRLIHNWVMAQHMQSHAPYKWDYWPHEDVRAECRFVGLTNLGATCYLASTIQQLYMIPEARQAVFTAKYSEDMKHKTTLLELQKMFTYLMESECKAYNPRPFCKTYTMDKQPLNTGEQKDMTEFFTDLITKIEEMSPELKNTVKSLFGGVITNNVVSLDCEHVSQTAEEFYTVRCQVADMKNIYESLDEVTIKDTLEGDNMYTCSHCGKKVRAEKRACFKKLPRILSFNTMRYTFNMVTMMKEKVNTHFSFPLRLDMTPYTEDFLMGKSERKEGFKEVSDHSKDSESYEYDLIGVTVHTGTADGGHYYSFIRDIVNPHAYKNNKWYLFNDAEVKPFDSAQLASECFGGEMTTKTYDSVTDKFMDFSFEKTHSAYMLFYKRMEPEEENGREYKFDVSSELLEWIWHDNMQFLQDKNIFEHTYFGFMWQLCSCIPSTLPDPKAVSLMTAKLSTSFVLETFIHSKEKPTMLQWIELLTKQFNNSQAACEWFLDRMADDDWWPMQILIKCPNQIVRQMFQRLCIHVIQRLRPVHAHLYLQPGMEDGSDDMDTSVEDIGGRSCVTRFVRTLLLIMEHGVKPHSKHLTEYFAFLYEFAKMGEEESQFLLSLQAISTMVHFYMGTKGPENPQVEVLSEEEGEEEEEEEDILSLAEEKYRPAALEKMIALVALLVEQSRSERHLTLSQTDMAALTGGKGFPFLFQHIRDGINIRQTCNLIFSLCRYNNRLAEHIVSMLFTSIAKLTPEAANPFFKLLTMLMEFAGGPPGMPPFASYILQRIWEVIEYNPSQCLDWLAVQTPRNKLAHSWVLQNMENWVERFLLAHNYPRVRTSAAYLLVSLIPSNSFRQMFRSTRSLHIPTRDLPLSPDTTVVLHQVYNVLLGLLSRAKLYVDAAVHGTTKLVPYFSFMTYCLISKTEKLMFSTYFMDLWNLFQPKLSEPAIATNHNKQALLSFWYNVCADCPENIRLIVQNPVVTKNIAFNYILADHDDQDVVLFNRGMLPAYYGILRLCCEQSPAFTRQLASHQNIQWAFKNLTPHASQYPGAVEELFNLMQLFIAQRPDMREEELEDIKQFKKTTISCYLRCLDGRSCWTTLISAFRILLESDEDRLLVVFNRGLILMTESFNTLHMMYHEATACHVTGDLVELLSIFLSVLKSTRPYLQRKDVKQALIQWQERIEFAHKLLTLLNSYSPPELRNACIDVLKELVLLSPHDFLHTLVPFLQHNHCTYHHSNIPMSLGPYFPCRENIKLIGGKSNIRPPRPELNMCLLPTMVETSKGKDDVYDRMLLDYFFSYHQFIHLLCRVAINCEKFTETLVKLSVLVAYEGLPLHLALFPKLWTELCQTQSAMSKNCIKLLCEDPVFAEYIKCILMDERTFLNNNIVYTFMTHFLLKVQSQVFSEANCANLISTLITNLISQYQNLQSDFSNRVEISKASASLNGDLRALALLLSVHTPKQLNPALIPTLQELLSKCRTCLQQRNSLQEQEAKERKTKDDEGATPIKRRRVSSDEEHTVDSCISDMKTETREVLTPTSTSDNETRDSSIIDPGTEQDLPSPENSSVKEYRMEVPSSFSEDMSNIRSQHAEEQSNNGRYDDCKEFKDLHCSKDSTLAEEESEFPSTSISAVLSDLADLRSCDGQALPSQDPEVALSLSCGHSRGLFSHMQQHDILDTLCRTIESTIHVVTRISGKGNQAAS

O=C(CCl)Nc1cccc2ncccc12
inactive: USP34 -0.104 | USP36 0.45 | USP38 0.13 | USP39 0.472 | USP4 0.0333
